Results on nine compounds are retold here after PubChem BioAssay (EPA / NIEHS).

Structures are written as SMILES. Where a structure was tested more than once in an assay, its records may differ in their call. Active and inactive are the calls of the source. How the source made its calls: active means hit-call score of the fitted dose curve at least 0.9, where 1 is the maximum; inactive means score below 0.9.

By AC50 is commonly meant the midpoint of the concentration-response curve, whichever way the signal moves.

The nature of assay [1]: APR_HepG2_MicrotubuleCSK_72hr: Apredica 72-hour HepG2 Assay for Microtubule CSK Stabilty (AID 2282919). Particulars: HepG2 microtubule cytoskeleton, high-content imaging, actives raise or lower the signal. Summed up:
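Ten-point dosing (0.39–200 uM, 0.5% DMSO) of HepG2 for 72 hr, with taxol as the cytoskeletal positive control. The cells were formaldehyde-fixed and then stained with alpha-tubulin/Cy5 and Hoechst. Imaging at 20x used a −2 um Z offset for tubulin.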

Assay [2] is described as follows: APR_HepG2_P-H2AX_24hr: Apredica 24-hour HepG2 Assay for H2AX Phosphorylation (AID 2282920). The note with it: high-content imaging, actives raise or lower the signal. Summed up: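 Signal comes from a FITC-labeled secondary detecting phospho-histone H2A.x in fixed HepG2 cells, quantified by automated imaging at 20x. Dosing ran 24 hr across 0.39–200 uM with 0.5% v/v DMSO.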

Assay [3] is described as follows: APR_HepG2_StressKinase_72hr: Apredica 72-hour HepG2 Assay for Stress Kinase (AID 2282921). Particulars: HepG2 stress kinase (phospho-c-Jun) imaging, actives raise or lower the signal. Summed up: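 After a 72 h compound treatment spanning 0.39 to 200 uM, formaldehyde-fixed cells are labelled for phosphorylated c-Jun and nuclei, imaged by automated fluorescence microscopy, and activity is fitted in both directions relative to DMSO controls.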

Assay [4] is described as follows: APR_HepG2_StressKinase_24hr: Apredica 24-hour HepG2 Assay for Stress Kinase (AID 2282922). The note with it: HepG2 stress kinase (phospho-c-Jun) imaging, actives raise or lower the signal. Summed up: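 After 24 hr compound treatment (up to 200 uM, final DMSO 0.5% v/v), HepG2 cells are fixed and multiplex-labeled; phospho-c-Jun intensity is captured by high-content fluorescence imaging and analyzed relative to DMSO.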

Assay [5] in a line: APR_HepG2_p53Act_72hr: Apredica 72-hour HepG2 Assay for p53 Activation (AID 2282923).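 Further: average cellular p53 protein immunofluorescence intensity in HepG2 cells.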 The note with it: high-content imaging, actives raise or lower the signal. Summed up: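 Imaging-based endpoint: after 72 hr compound exposure (up to 200 uM, 0.5% DMSO), fixed and permeabilized monolayers were labelled with anti-p53 antibody and imaged; signal change in either direction was fitted relative to DMSO controls.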

Assay [6] can be described thus: APR_HepG2_MitoMass_72hr: Apredica 72-hour HepG2 Assay for Mitochondrial Mass (AID 2282924).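 Further: MitoTracker Red CMXRos stain intensity per cell imaged as mitochondrial mass.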 Particulars: high-content imaging, actives raise or lower the signal. Summed up:
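Steps: treat HepG2 72 hr (0.39–200 uM, duplicate wells); load MitoTracker Red CMXRos, 250 nM, 30 min; fix with 3.7% formaldehyde, permeabilise with 0.5% Triton X-100; capture images, nuclei via Hoechst 33342; fit bidirectionally against DMSO.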

Assay [7] can be described thus: ATG_CRE_CIS: Attagene CIS-FACTORIAL HepG2 Assay for human cAMP Responsive Element (CRE) binding protein 3 (AID 2282926). Particulars: HepG2 CRE cis-reporter, Attagene multiplexed mRNA; actives raise or lower the signal. Summed up:
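Cells carrying cis-regulated reporter constructs respond through their own endogenous factors. After 24 h treatment, RNA is reverse-transcribed, amplified, labelled and sized by capillary electrophoresis; up- and down-regulation are both scored against vehicle.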

Assay [8] deals with CCAAT/enhancer-binding protein beta (Homo sapiens) (UniProt P17676). The assay can be described thus: ATG_C_EBP_CIS: Attagene CIS-FACTORIAL HepG2 Assay for human CCAAT/Enhancer Binding Protein (C/EBP) beta (AID 2282927). Particulars: HepG2 Attagene cis-factorial transcription factor reporter; actives raise or lower the signal. The method in brief:
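RT-PCR/capillary electrophoresis fluorescence of reporter mRNA, 24 h post-dose, in HepG2 cells carrying transfected cis-promoter reporter units. Bidirectional curve fitting against DMSO baseline captures gain or loss of signal.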

The nature of assay [9]: ATG_CMV_CIS: Attagene CIS-FACTORIAL HepG2 Assay for human CMV (Internal Marker) (AID 2282928).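 Further: endpoint acts as a background internal control marker rather than a target.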 The note with it: HepG2 CMV promoter reporter, transcription factor profiling; actives raise or lower the signal. Summed up:
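Bidirectional fits against DMSO are applied to reporter mRNA, read by RT-PCR with capillary electrophoresis, from HepG2 cells exposed 24 h. The endpoint serves as an internal CMV background marker within the cis-factorial reporter panel.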

A short description of assay [10]: ATG_DR4_LXR_CIS: Attagene CIS-FACTORIAL HepG2 Assay for human Liver X Receptor (LXR), DR4 submotif (AID 2282929). The note with it: HepG2 Attagene DR4 cis-reporter, mRNA transcription; actives raise or lower the signal. Summed up:
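Endogenous factor activity at a DR4 cis-element is read as reporter mRNA in transiently transfected HepG2 cells. Exposure lasts 24 h; transcripts are amplified, fluorescently labelled and sized by capillary electrophoresis, with DMSO as baseline.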

Sequence of CCAAT/enhancer-binding protein beta (Homo sapiens) (P17676 whole entry, looked up): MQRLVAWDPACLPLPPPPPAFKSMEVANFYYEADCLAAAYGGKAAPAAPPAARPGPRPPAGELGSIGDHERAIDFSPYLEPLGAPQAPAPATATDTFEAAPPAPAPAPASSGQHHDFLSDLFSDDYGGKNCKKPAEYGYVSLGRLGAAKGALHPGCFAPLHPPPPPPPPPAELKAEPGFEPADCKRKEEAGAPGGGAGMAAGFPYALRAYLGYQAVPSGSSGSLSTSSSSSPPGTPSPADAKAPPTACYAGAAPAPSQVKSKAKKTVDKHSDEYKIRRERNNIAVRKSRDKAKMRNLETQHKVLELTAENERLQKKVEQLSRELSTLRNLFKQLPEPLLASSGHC

For the compound `CCC(C)(C)c1ccc(O)c(C(C)(C)CC)c1`, the outcome in [1], in [3], in [4], in assay [7] and in [8] was inactive. The concentration at half-maximal activity (AC50) in assay [2] was 39.3 µM (active); in [5], 29.7 µM (active); in assay [6], 82.5 µM (active); in assay [9], 11.1 µM (active); in [10], 4.91 µM (active).
As to `CCCCCCCCc1ccc(O)cc1`, the compound was called inactive in assay [1], in [2], in assay [3], in assay [4], in assay [5] and in assay [7]. The outcome in [8], in assay [9] and in assay [10] was inactive. Also, the AC50 was 95 µM (active) in [6] and 11.2 µM (active) in [10].
For the compound `CC(C)(C)CC(C)(C)c1ccc(O)cc1`, the compound was classed as inactive in assay [1], in assay [2], in assay [3], in assay [4], in assay [5] and in assay [6]. Further, the compound was called inactive in [7], in assay [8] and in [10]. Further, in assay [10], the concentration at half-maximal activity (AC50) was 14.4 µM (active).
With `COc1ccc(C=O)cc1`, the call in assay [7], in assay [8], in assay [9] and in assay [10] was inactive.
As to `ClC1=C(Cl)[C@]2(Cl)[C@@H]3[C@@H](Cl)[C@@H](Cl)C[C@@H]3[C@@]1(Cl)C2(Cl)Cl`, the outcome in assay [7], in assay [8], in assay [9] and in assay [10] was inactive.
Regarding `COc1cccc(C=O)c1`, the outcome in [7], in [8], in assay [9] and in assay [10] was inactive.
Turning to `O=C(O)C(Cl)(Cl)Cl`, the call in assay [1], in assay [2], in [3], in [4], in [5] and in assay [6] was inactive. The outcome in assay [7], in [8], in [9] and in assay [10] was inactive. For the same compound, the AC50 was 106 µM (active) in [2] and 162 µM (active) in assay [6].
With `CC(C)(OO)c1ccccc1`, the result in assay [1], in assay [4], in assay [6], in assay [7], in [8] and in assay [9] was inactive. For the same compound, in assay [10], the compound was classed as inactive. Moreover, the AC50 in assay [2] is 69.3 µM (active); in assay [3], 49.4 µM (active); in [5], 45.7 µM (active).
For `Cc1ccccc1N`, the compound was called inactive in assay [1], in [2], in [3], in assay [4], in [5] and in [6]. Besides, the result in assay [7], in assay [8], in assay [9] and in assay [10] was inactive.
